Assay results taken from PubChem BioAssay (EPA / NIEHS).
A structure can be active in one record and inactive in another. Active and inactive are the calls of the source. How the source made its calls: active means hit-call score of the fitted dose curve at least 0.9, where 1 is the maximum; inactive means score below 0.9.

Tests used:
[1] = ATG_E_Box_CIS: Attagene CIS-FACTORIAL HepG2 Assay for human Enhancer Box (E-box) (AID 2282936); conditions: HepG2 E-box cis-reporter transcription, actives raise or lower the signal
Method in brief: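 In this cell-based setup, HepG2 cells bearing transfected promoter-driven reporter units were exposed to chemicals for 24 h; reporter transcripts were amplified, 6-FAM-labelled, cut with HpaI and sized by capillary electrophoresis.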

[2] = ATG_M_61_CIS: Attagene CIS-FACTORIAL HepG2 Assay for M61 Transcription Factor (Internal Marker) (AID 2282937); conditions: HepG2 Attagene CIS-FACTORIAL M61 internal marker reporter; actives raise or lower the signal
Method in brief: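 Readout: fluorescent reporter mRNA fragments resolved by capillary electrophoresis after RT-PCR. Transiently transfected human HepG2 cells carried MRTU constructs reporting endogenous TF activity; 24 h chemical exposure; gain or loss of signal fitted relative to DMSO.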

[3] = ATG_M_19_CIS: Attagene CIS-FACTORIAL HepG2 Assay for M19 Transcription Factor (Internal Marker) (AID 2282939); conditions: HepG2 Attagene CIS-FACTORIAL M19 internal marker reporter; actives raise or lower the signal
Method in brief: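 Internal marker readout, fitted in both directions against DMSO, from HepG2 cells carrying transfected cis-element reporter constructs; RT-PCR and capillary electrophoresis of reporter mRNA after 24 h exposure.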

[4] = ATG_ERE_CIS: Attagene CIS-FACTORIAL HepG2 Assay for Estrogen Response Element (ERE) (AID 2282940); conditions: HepG2 ERE cis-reporter, Attagene RNA transcript; actives raise or lower the signal
Method in brief: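 After 24 h compound treatment, RNA from transfected HepG2 cells was reverse-transcribed, reporter cDNA PCR-amplified, FAM-labelled, HpaI-cut and resolved by capillary electrophoresis. ERE-driven cis reporter transcripts reflect endogenous factors; gain or loss scored against DMSO.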

[5] = ATG_Ets_CIS: Attagene CIS-FACTORIAL HepG2 Assay for human Erythroblast Transformation Specific (ETS) (AID 2282941); conditions: HepG2 ETS cis-reporter transcription, actives raise or lower the signal
Method in brief: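 Cis-regulated reporter mRNA induction in HepG2 (transient transfection), 24 h exposure, RT-PCR plus capillary electrophoresis detection; DMSO serves as negative control and baseline.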

[6] = target: Hepatocyte nuclear factor 3-beta (Homo sapiens) (UniProt Q9Y261); assay: ATG_FoxA2_CIS: Attagene CIS-FACTORIAL HepG2 Assay for human Forkhead box A2 (FOXA2) (AID 2282942); conditions: HepG2 cis-reporter transcription factor activity, 24 h; actives raise or lower the signal
Chain of Hepatocyte nuclear factor 3-beta (Homo sapiens) (Q9Y261 whole entry, looked up): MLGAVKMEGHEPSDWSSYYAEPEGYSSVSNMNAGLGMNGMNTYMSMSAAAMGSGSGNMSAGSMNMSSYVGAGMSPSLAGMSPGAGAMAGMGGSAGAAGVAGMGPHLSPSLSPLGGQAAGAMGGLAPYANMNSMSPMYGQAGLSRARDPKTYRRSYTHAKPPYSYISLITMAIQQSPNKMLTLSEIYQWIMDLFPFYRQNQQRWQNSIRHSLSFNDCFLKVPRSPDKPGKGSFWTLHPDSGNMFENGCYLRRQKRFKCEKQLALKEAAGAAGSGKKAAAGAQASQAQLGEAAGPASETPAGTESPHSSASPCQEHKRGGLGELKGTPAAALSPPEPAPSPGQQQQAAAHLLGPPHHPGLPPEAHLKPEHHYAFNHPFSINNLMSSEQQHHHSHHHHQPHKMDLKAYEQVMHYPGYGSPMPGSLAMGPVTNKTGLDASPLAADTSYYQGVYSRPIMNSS
Method in brief: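 Readout: fluorescent reporter transcripts resolved by capillary electrophoresis after RT-PCR. Transiently transfected HepG2, 24 h compound exposure, endogenous TF activity at cis promoter elements. Gain or loss of signal fitted relative to DMSO.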

[7] = ATG_FoxO_CIS: Attagene CIS-FACTORIAL HepG2 Assay for human Forkhead box O (FoxO) (AID 2282943); conditions: HepG2 Attagene cis-reporter, FoxO element, mRNA; actives raise or lower the signal
Method in brief: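 HepG2 cells transiently transfected with cis-element-driven reporter units report endogenous FoxO activity. After 24 h chemical exposure, reporter mRNA quantified by RT-PCR, fluorescent labeling, HpaI digestion and capillary electrophoresis; bidirectional fit versus DMSO.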

[8] = ATG_GATA_CIS: Attagene CIS-FACTORIAL HepG2 Assay for human GATA Binding Protein (AID 2282944); conditions: HepG2 GATA cis-element reporter, Attagene multiplex mRNA; actives raise or lower the signal
Method in brief: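 Reporter transcripts from a GATA cis-regulated unit, among multiplexed reporters in transfected HepG2 cells, were measured by RT-PCR with capillary electrophoresis after 24 h dosing. Induction or loss scored relative to DMSO.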

[9] = ATG_GLI_CIS: Attagene CIS-FACTORIAL HepG2 Assay for human Zinc Finger Protein GLI1 (AID 2282945); conditions: HepG2, Attagene cis-factorial reporter mRNA, GLI element; actives raise or lower the signal
Method in brief: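 Transiently transfected HepG2 cells report endogenous transcription factor activity via cis-element-driven reporter units. After 24 h compound exposure, reporter mRNA was measured by RT-PCR with capillary electrophoresis; bidirectional fitting against DMSO baseline.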

[10] = ATG_EGR_CIS: Attagene CIS-FACTORIAL HepG2 Assay for human Early Growth Response 1 (EGR1) (AID 2282938); conditions: HepG2 Attagene CIS-FACTORIAL EGR reporter mRNA; actives raise or lower the signal
Method in brief: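 Read-out: fluorescent reporter-mRNA fragments resolved by capillary electrophoresis after RT-PCR, 24 h post-dose in transiently transfected HepG2. Endogenous transcription-factor activity reported via cis-element-regulated reporter units; gain or loss fitted relative to DMSO.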

Measured: AC50

C[C@H]1CCCC(=O)CCC/C=C/c2cc(O)cc(O)c2C(=O)O1
active: [4] 0.00291 µM | [5] 7.35 µM | [7] 10.3 µM
not listed: [10]
inactive: all other assays above

NNC(=S)NN
not listed: [10]
inactive: all other assays above

CCc1ccccc1N
not listed: [7] | [10]
inactive: all other assays above

CCCCP(CCCC)CCCC
not listed: [3] | [4] | [10]
inactive: all other assays above

C[C@@H]1C[C@@H]([C@H](O)CC2CC(=O)NC(=O)C2)C(=O)[C@@H](C)C1
inactive: [2] | [10] | [3] | [6] | [8] | [9]
active: [5] 6.31 µM [middle of 4 runs] | [6] 10.1 µM

Cl/C=C\C[N+]12CN3CN(CN(C3)C1)C2
active: [1] 76.9 µM
not listed: [4] | [10]
inactive: all other assays above

c1ccc(N=NNc2ccccc2)cc1
active: [4] 26.3 µM | [6] 25.7 µM | [9] 163 µM
not listed: [10]
inactive: all other assays above

COS(=O)(=O)c1ccc(C)cc1
not listed: [4] | [7] | [10]
inactive: all other assays above

CCC(C)c1cccc(C(C)CC)c1O (stereo unspecified)
not listed: [3] | [10]
inactive: all other assays above

COP(=S)(OC)Oc1cc(Cl)c(Cl)cc1Cl
not listed: [4] | [10]
inactive: all other assays above

O=c1[nH]c(=O)[nH]c(=O)[nH]1
not listed: [4] | [10]
inactive: all other assays above

Clc1ccc(C2(Cn3cncn3)CC(Br)CO2)c(Cl)c1 (stereo unspecified)
active: [4] 2.54 µM
not listed: [10]
inactive: all other assays above

CCOP(=S)(OCC)Oc1ccc(S(C)=O)cc1 (stereo unspecified)
not listed: [10]
inactive: all other assays above

N#Cc1ccccn1
not listed: [10]
inactive: all other assays above

CC(C)OC(=O)Nc1ccccc1
not listed: [7] | [10]
inactive: all other assays above

CC(=O)[O][Hg][c]1ccccc1
not listed: [10]
inactive: all other assays above

CC(=[OH+])/C=C(/C)[O-].CC(=[OH+])/C=C(/C)[O-].CC(=[OH+])/C=C(/C)[O-].[Fe]
not listed: [7] | [10]
inactive: all other assays above
